Results on 16 compounds are retold here after PubChem BioAssay (NCI).

Compounds without any hit were thinned out: in the full panel of roughly 83,000, 20% have a hit.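 Plates (96-well) were seeded with cells, treated with compound at one concentration, and incubated for 48 hours before percent growth was determined.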 Values without a mark were called inactive. Activity calls are given as the source filed them. Rule for the calls: active = growth percent below 10; inactive = the rest.

Some test systems named below: NCI-H23 lung; NCI-H226 lung; NCI-H322M lung; NCI-H460 lung; 786-0 renal; COLO 205 colon; NCI-H522 lung; A549/ATCC NSCLC; HOP-92 NSCLC.
Holding throughout (assay): NCI-60 one-dose screen, 48 h (100 = growth as untreated, 0 = no growth, -100 = all killed)
Holding throughout (settings): 10 µM

With `CCCCC/C=C/C/C=C/CCCCCCCC1=NC(C)(C)CN1C(C)C`, the growth is 20.7% in the assay with NCI-H23 lung; 86.5% with NCI-H226 lung; 108% with NCI-H322M lung; -32.3% (active) with NCI-H460 lung; 62.4% in the assay on 786-0 renal; -87.2% (active) with COLO 205 colon.

For `N=C1S/C(=C/c2ccc(-c3ccc4c(c3)C(=O)NC4=O)o2)C(=O)N1c1ccc(Br)cc1`, the growth with NCI-H23 lung was 55.8%; in the assay on NCI-H226 lung it was 66.5%; with NCI-H322M lung, 43%; in the assay with NCI-H460 lung, 34.6%; with NCI-H522 lung, 35.5%; in the assay with A549/ATCC NSCLC it was 34.5%. Further, the growth in the assay on 786-0 renal was 45.9%; in the assay on COLO 205 colon it was 55.1%.

Regarding `Cc1cc(C)nc(NS(=O)(=O)c2ccc(Nc3nc4nc(NCc5ccccc5)nc(-c5ccc(O)cc5)c4c(=O)[nH]3)cc2)n1`, the growth with NCI-H23 lung was 31.6%; with NCI-H226 lung it was 31.9%; in the assay on NCI-H322M lung it was 10.2%; in the assay on NCI-H460 lung, 16.4%; in the assay with HOP-92 NSCLC, -11.1% (active); with A549/ATCC NSCLC, 43.9%. Besides, in the assay with COLO 205 colon, the growth was 35.3%.

For `CCCC1(CN2c3ccccc3Sc3ccc(Cl)cc32)CCN(CC)C1` (stereo not drawn), the growth with NCI-H23 lung was 5.21% (active); with NCI-H226 lung it was 32.4%; in the assay on NCI-H322M lung, 25.5%; with NCI-H460 lung it was -100% (active); with NCI-H522 lung, -75.2% (active); in the assay with 786-0 renal, -95.7% (active). Besides, the growth in the assay with COLO 205 colon was -80.8% (active).

Regarding `COc1ccc(C(=O)CC(CC(=O)c2ccc(OC)cc2)c2c(C)nn(-c3ccccc3)c2Cl)cc1`, the growth in the assay on NCI-H23 lung is 90.7%; with NCI-H226 lung, 92.8%; in the assay with NCI-H322M lung it was 96.5%; in the assay on NCI-H460 lung, 97.5%; with NCI-H522 lung, 79.4%; in the assay on A549/ATCC NSCLC, 95.1%. The figures for the growth in the assay on 786-0 renal and in the assay with COLO 205 colon were 86.3% and 117%, respectively.

As to `CSc1ccc(-c2cc(-c3ccc(NC(=O)CCCN4CCCC4)cc3)nc(-c3ccc(NC(=O)CCCN4CCCC4)cc3)c2)cc1`, the growth with NCI-H23 lung was 92.8%; with NCI-H226 lung, 81.9%; in the assay on NCI-H322M lung, 94.8%; with NCI-H460 lung it was 32.1%; in the assay with NCI-H522 lung, 62.5%; with A549/ATCC NSCLC it was 46.2%. The growth in the assay on 786-0 renal was 80.7%; in the assay on COLO 205 colon it was 82.6%.

As for `COc1cc2nc(SCC(=O)Nc3cc(OC)c(OC)c(OC)c3)n(Cc3ccccc3)c(=O)c2cc1OC`, the growth was 69.6% with NCI-H23 lung; 45.9% with NCI-H226 lung; 65.2% in the assay on NCI-H322M lung; 68.7% in the assay on NCI-H460 lung; 28.1% in the assay with A549/ATCC NSCLC; -6.9% (active) in the assay on 786-0 renal. In addition, in the assay with COLO 205 colon, the growth was 96.2%.

On to `O=C(CCl)Oc1ccc(OC(=O)CCl)cc1`, for which the growth was 78.3% in the assay on NCI-H23 lung; 96.5% in the assay with NCI-H226 lung; 101% in the assay on NCI-H322M lung; 95% with NCI-H460 lung; -14.1% (active) in the assay with NCI-H522 lung; 96% in the assay with A549/ATCC NSCLC. Also, the growth in the assay on 786-0 renal was 82%.

As to `O=c1oc2c(cc1-c1ccc(F)cc1)C(O)Oc1ccccc1-2` (stereo not drawn), the growth is 99.2% in the assay with NCI-H23 lung; 105% in the assay with NCI-H226 lung; 83.1% in the assay on NCI-H322M lung; 80.8% in the assay on NCI-H460 lung; 48.8% in the assay with HOP-92 NSCLC; 88.9% in the assay with A549/ATCC NSCLC. Moreover, in the assay on COLO 205 colon, the growth was 101%.

Regarding `CC(=O)OC1C=CC(OC(C)=O)O1` (stereo not drawn), the growth is 89.4% in the assay with NCI-H23 lung; 80% in the assay on NCI-H226 lung; 101% in the assay on NCI-H322M lung; 96.5% with NCI-H460 lung; 79.2% in the assay on NCI-H522 lung; 103% with A549/ATCC NSCLC. Further, the growth in the assay with 786-0 renal is 94.6%; with COLO 205 colon, 97.1%.

For `C[C@]12CC[C@@H]3c4ccc(OS(=O)(=O)O)cc4CC[C@H]3[C@@H]1CC[C@@H]2NS(=O)(=O)c1ccc(-c2ccccc2)cc1`, the growth was 61.5% in the assay with NCI-H23 lung; 68.4% with NCI-H226 lung; 86.9% in the assay on NCI-H322M lung; 43.3% in the assay on NCI-H460 lung; 44.4% with NCI-H522 lung; 36.3% in the assay on A549/ATCC NSCLC. In addition, the growth was 69.6% in the assay with 786-0 renal and 47.4% in the assay on COLO 205 colon.

For the compound `COc1cc(C2CC(c3cc(Cl)c(C)cc3O)=NN2c2ccc(S(N)(=O)=O)cc2)cc(OC)c1OC` (stereo not drawn), the growth is 3.07% (active) in the assay on NCI-H23 lung; 23.5% in the assay with NCI-H226 lung; 41.3% with NCI-H322M lung; -67.7% (active) in the assay on NCI-H460 lung; 8.94% (active) in the assay with NCI-H522 lung; 24.2% in the assay with A549/ATCC NSCLC. In addition, the growth with COLO 205 colon is -100% (active).

For the compound `O=C1/C(=C/c2cccc(F)c2)Cc2ccccc21`, the growth is 101% with NCI-H23 lung; 105% in the assay with NCI-H226 lung; 94.4% in the assay with NCI-H322M lung; 107% in the assay on NCI-H460 lung; 73.5% with HOP-92 NSCLC; 87.7% in the assay with A549/ATCC NSCLC. Further, the growth in the assay with 786-0 renal is 98.1%; in the assay on COLO 205 colon, 124%.

Regarding `CCN(CC)CCCC(Nc1c2ccc(Cl)cc2nc2ccc(OC)cc12)c1ccc(F)cc1` (stereo not drawn), the growth in the assay with NCI-H23 lung is 86.9%; in the assay with NCI-H226 lung, 94.1%; with NCI-H322M lung, 14.7%; in the assay with NCI-H460 lung it was -17.8% (active); in the assay with NCI-H522 lung it was -24.3% (active); with A549/ATCC NSCLC it was 18.4%. Moreover, the growth with 786-0 renal is -70.8% (active).

For the compound `CC(C)(C)c1ccc(S(=O)(=O)N[C@H]2CC[C@H]3[C@@H]4CCc5cc(OS(=O)(=O)O)ccc5[C@H]4CC[C@]23C)cc1`, the growth was 56.8% in the assay on NCI-H23 lung; 52.4% with NCI-H226 lung; 61% in the assay with NCI-H322M lung; 26.2% with NCI-H460 lung; 31.6% in the assay on A549/ATCC NSCLC; 50% with 786-0 renal. In addition, the growth in the assay on COLO 205 colon was 13.8%.

Regarding `Cc1ccc(-n2nnnc2N)c(C)c1`, the growth is 98.1% in the assay on NCI-H23 lung; 115% in the assay on NCI-H226 lung; 121% with NCI-H322M lung; 103% with NCI-H460 lung; 112% with NCI-H522 lung; 104% with A549/ATCC NSCLC. The growth with 786-0 renal was 105%; in the assay with COLO 205 colon it was 117%.
